# Test results taken from PubChem BioAssay (NCI).
# About 83,000 compounds went through this panel and 20% of them were active in at least one assay; those are over-represented in the sample as a whole.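 Note: values are percent growth. 100 is the growth of untreated cells, values between 100 and 0 indicate rising inhibition; between -100 and 0 indicates cell death.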 Values without a mark were called inactive. The source made the active and inactive calls. The calls were made as follows: active = growth percent below 10; inactive = the rest.
# Key:
# Assay in all cases: NCI-60 one-dose screen, 48 h (100 = growth as untreated, 0 = no growth, -100 = all killed)
# Settings in all cases: 10 µM unless noted
# SK-MEL-2 melanoma = system: SK-MEL-2 melanoma
# EKVX NSCLC = system: EKVX NSCLC
# SN12C renal = system: SN12C renal
# UO-31 renal = system: UO-31 renal
# TK-10 renal = system: TK-10 renal
# ACHN renal = system: ACHN renal
# A498 renal = system: A498 renal
# CCRF-CEM leukemia = system: CCRF-CEM leukemia
# MOLT-4 leukemia = system: MOLT-4 leukemia
# SR leukemia = system: SR leukemia
# RPMI-8226 leukemia = system: RPMI-8226 leukemia
# OVCAR-8 ovarian = system: OVCAR-8 ovarian
# OVCAR-5 ovarian = system: OVCAR-5 ovarian
# OVCAR-4 ovarian = system: OVCAR-4 ovarian
# SK-OV-3 ovarian = system: SK-OV-3 ovarian
# IGROV1 ovarian = system: IGROV1 ovarian
# OVCAR-3 ovarian = system: OVCAR-3 ovarian
# HS 578T breast = system: HS 578T breast
# NCI/ADR-RES ovarian = system: NCI/ADR-RES ovarian
# T-47D breast = system: T-47D breast
SMILES,growth (SK-MEL-2 melanoma),growth (EKVX NSCLC),growth (SN12C renal),growth (UO-31 renal),growth (TK-10 renal),growth (ACHN renal),growth (A498 renal),growth (CCRF-CEM leukemia),growth (MOLT-4 leukemia),growth (SR leukemia),growth (RPMI-8226 leukemia),growth (OVCAR-8 ovarian),growth (OVCAR-5 ovarian),growth (OVCAR-4 ovarian),growth (SK-OV-3 ovarian),growth (IGROV1 ovarian),growth (OVCAR-3 ovarian),growth (HS 578T breast),growth (NCI/ADR-RES ovarian),growth (T-47D breast)
C=C(C)[C@@H]1CC[C@]2(C(=O)O)CC[C@]3(C)[C@H](CC[C@@H]4[C@@]5(C)C[C@@H](CC#Cc6ccccc6C)C(=O)C(C)(C)[C@@H]5CC[C@]43C)[C@@H]12,41.1%,28.1%,37.8%,29.4%,27.3%,29.4%,10.7%,31.1%,13.3%,23%,14.6%,24.3%,61%,31.4%,34.2%,62%,18.3%,45%,48%,20.7%
Cc1c(Cl)cccc1NC(=O)c1sc2nc3c(cc2c1N)COCC3,29.4%,60.3%,44.1%,49.2%,57%,44.2%,18.1%,21.1%,27.5%,15.4%,30.3%,33.6%,55.3%,60.9%,26.5%,45.8%,17.8%,40.1%,6.51% (active),32.4%
CC(=O)c1cc2c(N)c(C(=O)Nc3ccccn3)sc2nc1C,53.6%,74.7%,92.7%,86.7%,90.8%,98.9%,30.3%,102%,98.2%,69.2%,99.2%,103%,89.4%,99.4%,48.3%,92.8%,92.2%,74.2%,94.7%,94.5%
CN1C(=O)c2cc(Cl)nc3c(NC(=O)c4cccc(Cl)c4)c(Cl)c(NC(=O)c4cccc(Cl)c4)c1c23,-39% (active),27.4%,-43.2% (active),-61.8% (active),39.9%,-61.7% (active),96.6%,7.27% (active),-19.9% (active),-44.7% (active),38.4%,2.78% (active),88.7%,-22.7% (active),86.4%,-66.2% (active),-52.7% (active),-12.3% (active),27.5%,22.1%
OCCNc1nc(NCCO)nc(Nc2ccc(C3=NN(c4cc(Cl)cc(Cl)c4)C(c4ccc(Cl)cc4)C3)cc2)n1 (stereo not given),73.7%,20.6%,25.1%,18.1%,-2.42% (active),50.8%,71.2%,13.3%,2.38% (active),-29.5% (active),-8.1% (active),20.8%,86%,-17.6% (active),83.1%,-11.6% (active),-60.4% (active),11.6%,20.6%,87.1%
CCSc1ccc(C2C(Br)C(=O)N2c2cc(OC)c(OC)c(OC)c2)cc1 (stereo not given),63.7%,70.2%,31.6%,26.2%,76.6%,32.6%,-14.3% (active),12.3%,20%,16.3%,9.73% (active),17.4%,31.1%,38.3%,21.8%,29.1%,3.63% (active),8.62% (active),14%,67.4%
O=C1Nc2ccc(Br)cc2/C1=N\N=C/c1cn(Cc2ccccc2)c2ccccc12,91.3%,56.2%,84.5%,75.7%,82.4%,98.9%,15.3%,81.1%,67%,80.1%,95.9%,96.1%,28.3%,84.3%,76.2%,80.7%,109%,80.9%,99.5%,89.6%
CC(=O)O[C@@H]1C[C@]2(C)[C@H]3[C@H](O)C[C@@H]4C5=CC(C)(C)CC[C@]5(C)CC[C@@]4(C)[C@]3(C)CC[C@H]2C(C)(C)[C@H]1O,107%,96.5%,99.9%,84.1%,104%,102%,119%,106%,87.1%,87.1%,124%,104%,106%,106%,107%,106%,101%,99.1%,104%,82.3%
N#CC1C(c2ccc(Cl)cc2)=Nc2c(c(-c3ccccc3)nn2-c2ccccc2)C12C(=O)Nc1ccc(Cl)cc12 (stereo not given),71.3%,40.1%,60.2%,22.6%,47.8%,36.6%,60.3%,19.2%,15.3%,36.5%,24.7%,64.6%,65.2%,34.4%,68.6%,42.1%,49.7%,51.4%,67.6%,46.7%
CC(/C=C/c1ccccc1)=N/NC(=O)c1ccncc1,106%,107%,99.8%,89%,105%,111%,95%,92.5%,92.2%,88.9%,99.9%,101%,114%,105%,105%,103%,109%,99.6%,107%,99%
CCCn1cc(/C=N\N=C2\C(=O)Nc3ccc(C)cc32)c2ccccc21,35.1%,50.5%,49.9%,60%,107%,55.7%,57.2%,-0.646% (active),-9.9% (active),11.6%,-24.9% (active),47.5%,84.6%,41.8%,88.4%,39.4%,2.1% (active),74%,76.3%,39.6%
CCCCn1c2cc(OCc3cn(-c4ccc(Cl)cc4)nn3)ccc2c2ccnc(C)c21,74.5%,44.4%,10.5%,-16.3% (active),15.6%,-47.5% (active),62.8%,30.5%,6.26% (active),-4.92% (active),-34.3% (active),29.7%,39.5%,18.2%,52.9%,39.3%,30.1%,54.2%,28%,22.2%
COc1ccc2c(c1)Oc1nc(N)c(C#N)c(N)c1C2Sc1ccc(SC)cc1 (stereo not given),-25.6% (active),32.6%,21.7%,5.13% (active),-16.4% (active),-66.3% (active),95.4%,-2.59% (active),0.548% (active),-17.5% (active),2.48% (active),21.2%,112%,37.2%,94.4%,0.493% (active),-63.3% (active),67.7%,62.9%,-7.13% (active)
Nc1c(C(=O)c2ccccc2)sc2nc(-c3cc4ccccc4o3)cc(-c3ccc(Cl)cc3)c12,84.1%,103%,165%,79.1%,137%,82.9%,199%,105%,101%,108%,82.7%,95.8%,107%,98.3%,106%,55.8%,85.1%,136%,108%,90%
O=C1C(=O)c2c(nc3ccc(C(F)(F)F)cn23)-c2ccccc21,-67.1% (active),-72.5% (active),-84.4% (active),-97.5% (active),-97.3% (active),-99.1% (active),-92.9% (active),0.668% (active),-33.1% (active),-5.53% (active),-26.6% (active),-96% (active),-78% (active),-95.9% (active),-99.6% (active),-58.9% (active),-63% (active),-15.3% (active),-14.1% (active),-50.6% (active)
